Laboratory results as given in PubChem BioAssay AID1159580 (chemical genetic matrix, 2015).
Screen size: about 5,500 compounds; about 2,000 (36%) were called active. Not shown: some 18% with an inconclusive outcome. Rule as the data show it: active = normalized growth mostly below about 0.91 (no sharp cut-off); inconclusive = no clear call, values can overlap the other calls; inactive = mostly above about 0.92. Some of the results follow.

Assay: chemical genetic growth profiling, strain panel (AID 1159580);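 also: tested at 20 µM; growth read once vehicle control cultures reached saturation at 30 °C; 1 = growth at the plate median or of vehicle wells; lower values mean less growth of the strain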
Conditions: S. cerevisiae deletion strains, growth OD

Measured: normalized growth

FC(F)(F)C(Cl)Br (configuration not stated)
inactive: locus YAL021C, strain ccr4, hits give low values 1.02 | locus YAL026C, strain drs2, hits give low values 1.03 | locus YAL030W, strain snc1, hits give low values 1.02 | locus YBL061C, strain skt5, hits give low values 1.02 | locus YBR009C, strain hhf1, hits give low values 1.04 | locus YBR023C, strain chs3, hits give low values 1.03 | locus YBR171W, strain sec66, hits give low values 1.05 | locus YBR231C, strain swc5, hits give low values 1.03 | locus YBR279W, strain paf1, hits give low values 1.03 | locus YCL011C, strain gbp2, hits give low values 1.03 | locus YCL016C, strain dcc1, hits give low values 1.02 | locus YCL061C, strain MRC1, hits give low values 1.02 | locus YCL069W, strain vba3, hits give low values 1.02 | locus YCR088W, strain abp1, hits give low values 1.02 | locus YDL005C, strain med2, hits give low values 1.03 | locus YDL040C, strain nat1, hits give low values 1.02 | locus YDR001C, strain nth1, hits give low values 1.01 | locus YDR069C, strain doa4, hits give low values 1.02 | locus YDR137W, strain rgp1, hits give low values 1.07 | locus YDR159W, strain sac3, hits give low values 1.04 | locus YDR195W, strain ref2 1.05 | locus YDR297W, strain sur2, hits give low values 1.01 | locus YDR334W, strain swr1, hits give low values 1.02 | locus YDR335W, strain msn5, hits give low values 1.02 | locus YDR392W, strain spt3, hits give low values 1.01 | locus YEL003W, strain gim4, hits give low values 1.02 | locus YEL037C, strain rad23, hits give low values 0.997 | locus YEL061C, strain CIN8 (second series), hits give low values 1.02 | locus YER015W, strain faa2, hits give low values 1.02 | locus YER016W, strain bim1, hits give low values 1.04 | locus YER111C, strain swi4, hits give low values 1.03 | locus YER155C, strain BEM2 (second series), hits give low values 1.02 | locus YFR010W, strain ubp6, hits give low values 1.03 | locus YGL167C, strain pmr1, hits give low values 1.04 | locus YGL173C, strain kem1, hits give low values 1.02 | locus YGL227W, strain vid30, hits give low values 1.04 | locus YGL240W, strain doc1, hits give low values 1.02 | locus YGL253W, strain hxk2, hits give low values 1.02 | locus YHR013C, strain ard1, hits give low values 1.02 | locus YHR027C, strain rpn1, hits give low values 1.03 | locus YHR142W, strain chs7, hits give low values 1.03 | locus YJL092W, strain hpr5, hits give low values 1.01 | locus YJL095W, strain BCK1 (second series), hits give low values 1.01 | locus YJL115W, strain asf1, hits give low values 1.01 | locus YJL129C, strain trk1, hits give low values 1.06 | locus YJL154C, strain vps35, hits give low values 1.02 | locus YJL164C, strain tpk1, hits give low values 1.02 | locus YJL166W, strain qcr8, hits give low values 1.03 | locus YJL187C, strain SWE1, hits give low values 1.03 | locus YKL160W, strain elf1, hits give low values 1.02 | locus YKR026C, strain gcn3, hits give low values 1 | locus YKR091W, strain srl3, hits give low values 1.02 | locus YLL001W, strain dnm1, hits give low values 1.01 | locus YLL026W, hits give low values 1.02 | locus YLL041C, strain sdh2, hits give low values 1.02 | locus YLR027C, strain aat2, hits give low values 1.02 | locus YLR221C, strain rsa3, hits give low values 1.02 | locus YLR258W, strain gsy2, hits give low values 1.02 | locus YLR262C, strain YPT6 (second series), hits give low values 1.04 | locus YLR320W, strain mms22, hits give low values 1.03 | locus YLR342W, strain FKS1, hits give low values 1.02 | locus YLR357W, strain rsc2, hits give low values 1.07 | locus YLR370C, strain arc18, hits give low values 1.03 | locus YLR384C, strain iki3, hits give low values 1.02 | locus YML120C, strain ndi1, hits give low values 1.03 | locus YMR058W, strain fet3, hits give low values 1.02 | locus YMR125W, strain sto1, hits give low values 1.02 | locus YMR129W, hits give low values 1.03 | locus YMR205C, strain PFK2, hits give low values 1.03 | locus YMR231W, strain pep5, hits give low values 1.02 | locus YNL071W, strain lat1, hits give low values 1.03 | locus YNL209W, strain ssb2, hits give low values 1.02 | locus YNL248C, strain rpa49, hits give low values 1.03 | locus YNL322C, strain KRE1 (second series), hits give low values 1.02 | locus YNR049C, strain mso1, hits give low values 1.02 | locus YOR001W, strain rrp6, hits give low values 1.04 | locus YOR070C, strain gyp1, hits give low values 1.01 | locus YOR080W, strain dia2, hits give low values 1.02 | locus YOR083W, strain WHI5, hits give low values 1.01 | locus YOR106W, strain vam3, hits give low values 1.04 | locus YOR265W, strain rbl2, hits give low values 1.03 | locus YOR270C, strain vph1, hits give low values 1.08 | locus YOR290C, strain snf2, hits give low values 1.04 | locus YPL051W, strain arl3, hits give low values 1.04 | locus YPL078C, strain atp4, hits give low values 1.02 | locus YPL106C, strain sse1, hits give low values 1.02 | locus YPL240C, strain hsp82, hits give low values 1.02
